# Reference: PubChem BioAssay (EPA / NIEHS)
# Where “and” joins values, the source holds several entries; their conditions need not be identical. Identical values can stand only once. Results filed as inconclusive are left out. Where a structure was tested more than once in an assay, its records may differ in their call. Calls of active or inactive are those of the source. How the source made its calls, unless noted: active means hit-call score of the fitted dose curve at least 0.9, where 1 is the maximum; inactive means score below 0.9.
# Tests used:
# [1] = read-out: Monokine induced gamma interferon (MIG), CXCL9 (gene 4283); assay: BSK_SAg_MIG: BioMAP Diversity Plus: SAg Assay for Monokine induced gamma interferon (MIG) Biomarker Activity (AID 2283092); conditions: primary human HUVEC with PBMC; actives raise or lower the signal
# Summary of the method: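 HUVEC plus human PBMC co-culture, chemicals dosed and MIG (CXCL9) quantified by ELISA at 24 h. Bidirectional curve fitting against DMSO as negative control and baseline, so both gain and loss of signal count as activity.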
# [2] = BSK_SAg_PBMCCytotoxicity: PBMC Cytotoxicity Assessment in the BioMAP Diversity Plus: SAg Assay (AID 2283093); conditions: primary human HUVEC with PBMC;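 further: PBMC viability measured as Alamar Blue reduction fluorescence at 546/580 nm; fitted both ways against DMSO so a hit may be loss or gain of signal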;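 on AC50: PBMC superantigen activated with SEB plus TSST-1 one hour after compound addition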
# Summary of the method: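 Human umbilical vein endothelial cells co-cultured with PBMC; PBMC (75,000/well) pre-treated with compound 1 h, then activated with SEB and TSST-1 (20 ng/mL final each) for 90 h. Alamar Blue added 6 h, fluorescence 546/580 nm; bidirectional fit versus DMSO.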
# [3] = read-out: Interleukin-8 (IL8), CXCL8 (gene 3576); assay: BSK_SAg_IL8: BioMAP Diversity Plus: SAg Assay for Interleukin-8 (IL8) Biomarker Activity (AID 2283094); conditions: primary human HUVEC with PBMC; actives raise or lower the signal
# Summary of the method: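 Human umbilical vein endothelial cells co-cultured with PBMC, stimulated with superantigen; IL-8 measured by ELISA 24 h after chemical dosing. Bidirectional fitting versus DMSO; SRB staining in parallel cultures tracks cytotoxicity.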
# [4] = BSK_SAg_Proliferation: Cell Proliferation Assessment in the BioMAP Diversity Plus: SAg Assay (AID 2283095); conditions: primary human HUVEC with PBMC
# Summary of the method: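 Human umbilical vein endothelial cells co-cultured with PBMC; sulforhodamine B total-protein staining (0.1% SRB after 10% TCA fixation, absorbance 560 nm) at 96 h in sub-confluent culture. Fitted bidirectionally against DMSO.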
# [5] = BSK_SAg_SRB: Viability Assessment in the BioMAP Diversity Plus: SAg Assay (AID 2283096); conditions: primary human HUVEC with PBMC;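 further: cells read one day after compound addition; hits may be either gain or loss of signal compared with DMSO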
# Summary of the method: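 Endothelial/PBMC primary human co-culture; compound 24 h; fix 10% TCA, stain 0.1% SRB, A560; protein content as cytotoxicity proxy; bidirectional curve fit, DMSO = baseline.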
# [6] = molecular target: human CYP19A1, CYP19A1 (gene 1588) (UniProt P11511); assay: NVS_ADME_hCYP19A1: NovaScreen (NVS) CYP450-related Enzyme Activity (ADME) Assay for human CYP19A1 (AID 2283098; active means hit-call score of the fitted dose curve at least 0.9, where 1 is the maximum;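 on AC50: potency for inhibitors seen as loss of fluorescent enzyme signal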)
# Summary of the method: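 Cell-free enzyme assay with recombinant protein and a specific fluorogenic substrate, read by fluorescence intensity 0.5 h after dosing. Primary screen ran in duplicate at 10 uM; actives were retested in concentration series. Loss of signal versus acetonitrile baseline.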
# [7] = molecular target: Cytochrome P450 2C19 (Homo sapiens) (UniProt P33261); assay: NVS_ADME_hCYP2C19: NovaScreen (NVS) CYP450-related Enzyme Activity (ADME) Assay for human CYP2C19 (AID 2283113; active means hit-call score of the fitted dose curve at least 0.9, where 1 is the maximum;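 on AC50: potency for inhibition seen as loss of fluorescent signal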)
# Summary of the method: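 Compounds first screened in duplicate at 10 uM, then confirmed in concentration series. Insect-cell-expressed human CYP2C19 turned over a fluorogenic substrate, and fluorescence was read after 1 h. Inhibition taken as signal loss relative to acetonitrile.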
# [8] = molecular target: human CYP2A6, CYP2A6 (gene 1548) (UniProt P11509); assay: NVS_ADME_hCYP2A6: NovaScreen (NVS) CYP450-related Enzyme Activity (ADME) Assay for human CYP2A6 (AID 2283099; active means hit-call score of the fitted dose curve at least 0.9, where 1 is the maximum)
# Summary of the method: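 Compounds screened at 10 uM (duplicate) and, if active, titrated to a 20 uM top concentration against insect-cell-expressed CYP2A6. Loss of fluorescent product signal after 0.5 h, relative to acetonitrile baseline, indicates inhibition.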
# [9] = molecular target: human CYP1A2, CYP1A2 (gene 1544) (UniProt P05177); assay: NVS_ADME_hCYP1A2: NovaScreen (NVS) CYP450-related Enzyme Activity (ADME) Assay for human CYP1A2 (AID 2283102; active means hit-call score of the fitted dose curve at least 0.9, where 1 is the maximum;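 on AC50: potency for inhibition since loss of fluorescence marks reduced CYP1A2 activity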)
# Summary of the method: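 Enzyme activity of insect-cell-expressed human CYP1A2 measured by fluorescence 0.5 h after compound addition, relative to acetonitrile. Compounds first tested in duplicate at 10 uM, actives followed up in concentration series.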
# [10] = molecular target: human CYP2C9, CYP2C9 (gene 1559) (UniProt P11712); assay: NVS_ADME_hCYP2C9: NovaScreen (NVS) CYP450-related Enzyme Activity (ADME) Assay for human CYP2C9 (AID 2283108; active means hit-call score of the fitted dose curve at least 0.9, where 1 is the maximum)
# Summary of the method: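 Cell-free assay of recombinant human CYP2C9 produced in Sf9 cells, with enzyme activity read by fluorescence intensity 0.75 h after compound addition. Loss of signal versus an acetonitrile negative control indicates inhibition. Primary screen used 10 uM in duplicate; actives were retested in concentration series.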
# [11] = molecular target: rat CYP2C13, Cyp2c13 (gene 171521) (UniProt P20814); assay: NVS_ADME_rCYP2C13: NovaScreen (NVS) CYP450-related Enzyme Activity (ADME) Assay for rat CYP2C13 (AID 2283121; active means hit-call score of the fitted dose curve at least 0.9, where 1 is the maximum)
# Summary of the method: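 Recombinant rat CYP2C13 with fluorogenic substrate, 0.75 h cell-free incubation; primary screen in duplicate at 10 uM, actives followed in concentration series. Fluorescence loss relative to acetonitrile control indicates inhibition.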
# [12] = molecular target: human CYP1A1, CYP1A1 (gene 1543) (UniProt P04798); assay: NVS_ADME_hCYP1A1: NovaScreen (NVS) CYP450-related Enzyme Activity (ADME) Assay for human CYP1A1 (AID 2283100; active means hit-call score of the fitted dose curve at least 0.9, where 1 is the maximum)
# Summary of the method: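 Chemicals were first tested in duplicate at 10 uM, and those passing a 30% inhibition threshold were rerun as concentration series topping at 20 uM. Fluorescence read-out of recombinant enzyme turnover after 1 h, relative to acetonitrile.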
# [13] = molecular target: rat CYP2A1, Cyp2a1 (gene 24894) (UniProt P11711); assay: NVS_ADME_rCYP2A1: NovaScreen (NVS) CYP450-related Enzyme Activity (ADME) Assay for rat CYP2A1 (AID 2283114)
# Summary of the method: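 Recombinant rat CYP2A1, cell-free, fluorogenic substrate turnover read by fluorescence intensity 0.75 h after dosing. Primary screen at 10 uM in duplicate; actives rerun as concentration-response up to 20 uM; loss of signal versus acetonitrile control.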
# [14] = molecular target: human CYP2B6, CYP2B6 (gene 1555) (UniProt P20813); assay: NVS_ADME_hCYP2B6: NovaScreen (NVS) CYP450-related Enzyme Activity (ADME) Assay for human CYP2B6 (AID 2283101; active means hit-call score of the fitted dose curve at least 0.9, where 1 is the maximum)
# Summary of the method: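 Recombinant human CYP2B6 with fluorogenic substrate, read by fluorescence intensity 1 h after dosing. Primary screen in duplicate at 10 uM, actives followed in concentration series; signal loss relative to acetonitrile control.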
# [15] = molecular target: human CYP2D6, CYP2D6 (gene 1565) (UniProt P10635); assay: NVS_ADME_hCYP2D6: NovaScreen (NVS) CYP450-related Enzyme Activity (ADME) Assay for human CYP2D6 (AID 2283107; active means hit-call score of the fitted dose curve at least 0.9, where 1 is the maximum)
# Summary of the method: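 Fluorescence readout of recombinant CYP2D6 (insect-cell derived) activity after 1 h incubation with test chemical. Acetonitrile served as baseline, loss-of-signal direction. Single-concentration duplicate screening at 10 uM preceded concentration-response retesting.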
# [16] = molecular target: rat CYP2A2, Cyp2a2 (gene 24895) (UniProt P15149); assay: NVS_ADME_rCYP2A2: NovaScreen (NVS) CYP450-related Enzyme Activity (ADME) Assay for rat CYP2A2 (AID 2283116; active means hit-call score of the fitted dose curve at least 0.9, where 1 is the maximum)
# Summary of the method: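 Cell-free recombinant rat CYP2A2 activity with fluorogenic substrate, fluorescence read 0.2 h after dosing. Chemicals screened at 10 uM in duplicate, hits then run in concentration-response up to 20 uM; signal loss versus acetonitrile baseline.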
# [17] = molecular target: rat CYP2C11, Cyp2c11 (gene 29277) (UniProt P08683); assay: NVS_ADME_rCYP2C11: NovaScreen (NVS) CYP450-related Enzyme Activity (ADME) Assay for rat CYP2C11 (AID 2283118; active means hit-call score of the fitted dose curve at least 0.9, where 1 is the maximum)
# Summary of the method: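 Cell-free recombinant rat enzyme with fluorescent substrate; readout 0.33 h after dosing, loss of signal versus acetonitrile control. Initial duplicate single-point at 10 uM; actives rerun in concentration series.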
# [18] = test system: rat CYP2C6, gene 293989; assay: NVS_ADME_rCYP2C6: NovaScreen (NVS) CYP450-related Enzyme Activity (ADME) Assay for rat CYP2C6 (AID 2283120; active means hit-call score of the fitted dose curve at least 0.9, where 1 is the maximum)
# Summary of the method: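 Cell-free recombinant rat CYP2C6 with fluorogenic substrate, read by fluorescence 1 h after dosing; acetonitrile as negative control. Primary screen at 10 uM in duplicate, actives then in concentration-response up to 20 uM.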
# [19] = molecular target: rat CYP2D2, Cyp2d26 (gene 25053) (UniProt P10634); assay: NVS_ADME_rCYP2D2: NovaScreen (NVS) CYP450-related Enzyme Activity (ADME) Assay for rat CYP2D2 (AID 2283124; active means hit-call score of the fitted dose curve at least 0.9, where 1 is the maximum)
# Summary of the method: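 Recombinant rat CYP2D2 in a cell-free fluorogenic activity assay, fluorescence read 0.75 h after dosing. Primary screen in duplicate at 10 uM; actives re-run singly in concentration-response to 20 uM, relative to acetonitrile.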
# Sequence of human CYP1A1, CYP1A1 (gene 1543) (P04798 whole entry, looked up): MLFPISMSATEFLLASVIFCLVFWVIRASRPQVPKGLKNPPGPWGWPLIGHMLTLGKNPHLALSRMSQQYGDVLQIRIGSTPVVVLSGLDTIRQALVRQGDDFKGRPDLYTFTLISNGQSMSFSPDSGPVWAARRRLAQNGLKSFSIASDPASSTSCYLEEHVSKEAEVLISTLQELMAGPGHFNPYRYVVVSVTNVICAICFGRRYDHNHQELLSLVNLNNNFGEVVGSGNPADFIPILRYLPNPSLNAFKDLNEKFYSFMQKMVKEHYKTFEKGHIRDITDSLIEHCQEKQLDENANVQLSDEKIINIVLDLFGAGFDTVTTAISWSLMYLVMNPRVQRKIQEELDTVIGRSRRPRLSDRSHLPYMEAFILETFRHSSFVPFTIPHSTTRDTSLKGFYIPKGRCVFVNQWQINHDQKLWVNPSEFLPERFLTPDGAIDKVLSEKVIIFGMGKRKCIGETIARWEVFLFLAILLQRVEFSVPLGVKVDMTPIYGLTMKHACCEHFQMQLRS
# Sequence of human CYP1A2, CYP1A2 (gene 1544) (P05177 whole entry, looked up): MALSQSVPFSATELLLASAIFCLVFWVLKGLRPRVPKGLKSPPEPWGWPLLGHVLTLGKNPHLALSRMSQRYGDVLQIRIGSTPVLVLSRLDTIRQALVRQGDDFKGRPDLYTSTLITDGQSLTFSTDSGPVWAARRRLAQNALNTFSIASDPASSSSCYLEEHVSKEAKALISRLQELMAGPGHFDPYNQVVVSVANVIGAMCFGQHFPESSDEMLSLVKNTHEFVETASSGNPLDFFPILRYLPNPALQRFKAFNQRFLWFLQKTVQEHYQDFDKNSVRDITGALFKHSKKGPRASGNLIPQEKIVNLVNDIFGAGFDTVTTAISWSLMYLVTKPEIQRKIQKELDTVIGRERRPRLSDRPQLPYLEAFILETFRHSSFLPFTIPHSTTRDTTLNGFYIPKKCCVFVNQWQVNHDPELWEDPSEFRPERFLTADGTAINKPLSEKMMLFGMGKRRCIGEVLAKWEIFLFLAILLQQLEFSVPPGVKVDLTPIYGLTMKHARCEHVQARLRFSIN
# Sequence of human CYP2C9, CYP2C9 (gene 1559) (P11712 whole entry, looked up): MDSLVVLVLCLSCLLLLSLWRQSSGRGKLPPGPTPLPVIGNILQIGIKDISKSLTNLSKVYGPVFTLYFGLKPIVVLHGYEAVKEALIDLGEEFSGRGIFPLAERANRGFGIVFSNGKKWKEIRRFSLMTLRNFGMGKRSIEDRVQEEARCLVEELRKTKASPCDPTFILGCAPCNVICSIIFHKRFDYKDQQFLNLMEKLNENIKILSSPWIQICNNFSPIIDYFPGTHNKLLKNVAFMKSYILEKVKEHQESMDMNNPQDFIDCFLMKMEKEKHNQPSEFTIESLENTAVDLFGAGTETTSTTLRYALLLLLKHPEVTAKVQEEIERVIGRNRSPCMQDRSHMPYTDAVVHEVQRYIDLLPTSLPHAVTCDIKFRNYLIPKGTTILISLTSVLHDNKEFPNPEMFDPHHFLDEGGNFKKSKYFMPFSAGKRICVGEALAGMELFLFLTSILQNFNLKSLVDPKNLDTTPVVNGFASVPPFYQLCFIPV
# Sequence of human CYP19A1, CYP19A1 (gene 1588) (P11511 whole entry, looked up): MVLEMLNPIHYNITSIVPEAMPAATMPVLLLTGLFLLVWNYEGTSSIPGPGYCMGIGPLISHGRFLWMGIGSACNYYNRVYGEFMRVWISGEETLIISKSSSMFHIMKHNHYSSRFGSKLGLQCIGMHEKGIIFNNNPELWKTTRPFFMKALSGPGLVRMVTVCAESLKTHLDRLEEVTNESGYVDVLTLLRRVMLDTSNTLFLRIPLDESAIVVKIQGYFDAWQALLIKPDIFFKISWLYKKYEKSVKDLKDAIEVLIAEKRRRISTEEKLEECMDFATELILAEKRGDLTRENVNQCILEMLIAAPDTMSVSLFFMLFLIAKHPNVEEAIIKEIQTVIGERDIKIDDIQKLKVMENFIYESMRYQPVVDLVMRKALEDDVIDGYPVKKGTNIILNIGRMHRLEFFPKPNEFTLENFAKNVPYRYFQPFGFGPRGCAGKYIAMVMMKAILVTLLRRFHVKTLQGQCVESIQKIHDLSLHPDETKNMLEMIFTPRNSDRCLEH
# Sequence of human CYP2A6, CYP2A6 (gene 1548) (P11509 whole entry, looked up): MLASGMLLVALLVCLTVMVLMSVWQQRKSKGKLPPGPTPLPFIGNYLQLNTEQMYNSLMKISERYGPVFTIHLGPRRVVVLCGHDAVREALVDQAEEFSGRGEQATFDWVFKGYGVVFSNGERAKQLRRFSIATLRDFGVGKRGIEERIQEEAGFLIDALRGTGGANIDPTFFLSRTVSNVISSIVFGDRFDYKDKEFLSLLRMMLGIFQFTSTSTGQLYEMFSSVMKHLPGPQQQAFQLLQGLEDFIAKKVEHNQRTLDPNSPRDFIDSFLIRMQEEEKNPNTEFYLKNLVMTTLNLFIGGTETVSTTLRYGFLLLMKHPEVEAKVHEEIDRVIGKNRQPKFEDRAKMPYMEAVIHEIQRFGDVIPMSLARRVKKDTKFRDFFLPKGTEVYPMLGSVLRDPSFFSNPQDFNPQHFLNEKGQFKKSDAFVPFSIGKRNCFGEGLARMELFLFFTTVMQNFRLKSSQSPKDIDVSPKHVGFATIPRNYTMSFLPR
# Sequence of rat CYP2A1, Cyp2a1 (gene 24894) (P11711 whole entry, looked up): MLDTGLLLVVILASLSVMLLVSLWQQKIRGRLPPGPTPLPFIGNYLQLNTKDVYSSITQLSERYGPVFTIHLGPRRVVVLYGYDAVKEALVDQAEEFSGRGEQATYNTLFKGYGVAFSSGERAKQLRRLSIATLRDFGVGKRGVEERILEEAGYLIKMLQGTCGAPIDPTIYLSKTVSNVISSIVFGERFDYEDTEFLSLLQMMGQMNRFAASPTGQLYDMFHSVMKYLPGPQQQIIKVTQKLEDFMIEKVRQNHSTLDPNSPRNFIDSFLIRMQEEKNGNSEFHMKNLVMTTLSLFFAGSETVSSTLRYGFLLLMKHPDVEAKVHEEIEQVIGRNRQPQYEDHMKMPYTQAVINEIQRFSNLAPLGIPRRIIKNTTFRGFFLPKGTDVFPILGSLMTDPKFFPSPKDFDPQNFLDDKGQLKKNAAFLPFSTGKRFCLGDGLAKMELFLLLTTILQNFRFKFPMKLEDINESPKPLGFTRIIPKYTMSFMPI
# Sequence of rat CYP2C13, Cyp2c13 (gene 171521) (P20814 whole entry, looked up): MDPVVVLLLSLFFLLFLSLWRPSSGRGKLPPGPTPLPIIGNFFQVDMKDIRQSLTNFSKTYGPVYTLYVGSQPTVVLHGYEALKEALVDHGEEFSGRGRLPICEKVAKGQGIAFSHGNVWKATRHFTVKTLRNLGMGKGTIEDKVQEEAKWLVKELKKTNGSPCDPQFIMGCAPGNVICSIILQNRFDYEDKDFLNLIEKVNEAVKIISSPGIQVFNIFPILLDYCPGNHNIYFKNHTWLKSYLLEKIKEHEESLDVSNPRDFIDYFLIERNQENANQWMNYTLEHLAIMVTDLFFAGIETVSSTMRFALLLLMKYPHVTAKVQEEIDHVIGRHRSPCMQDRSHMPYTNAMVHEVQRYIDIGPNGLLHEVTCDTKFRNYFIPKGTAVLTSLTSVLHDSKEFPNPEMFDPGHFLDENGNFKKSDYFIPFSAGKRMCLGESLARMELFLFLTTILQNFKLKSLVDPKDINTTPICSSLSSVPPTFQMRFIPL
# Sequence of human CYP2D6, CYP2D6 (gene 1565) (P10635 whole entry, looked up): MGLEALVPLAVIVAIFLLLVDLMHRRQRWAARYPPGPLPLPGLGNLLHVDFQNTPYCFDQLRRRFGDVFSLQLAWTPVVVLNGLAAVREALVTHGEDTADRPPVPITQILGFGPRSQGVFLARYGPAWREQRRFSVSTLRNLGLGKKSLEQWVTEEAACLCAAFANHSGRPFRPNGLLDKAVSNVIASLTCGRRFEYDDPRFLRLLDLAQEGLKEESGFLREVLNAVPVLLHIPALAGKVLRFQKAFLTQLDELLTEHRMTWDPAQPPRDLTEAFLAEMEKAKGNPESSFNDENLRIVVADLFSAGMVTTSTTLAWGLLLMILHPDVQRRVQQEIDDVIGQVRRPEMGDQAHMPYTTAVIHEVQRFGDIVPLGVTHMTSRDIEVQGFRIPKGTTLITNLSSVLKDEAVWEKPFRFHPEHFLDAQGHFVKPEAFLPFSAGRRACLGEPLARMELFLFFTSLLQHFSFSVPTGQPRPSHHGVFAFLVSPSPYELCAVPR
# Sequence of human CYP2B6, CYP2B6 (gene 1555) (P20813 whole entry, looked up): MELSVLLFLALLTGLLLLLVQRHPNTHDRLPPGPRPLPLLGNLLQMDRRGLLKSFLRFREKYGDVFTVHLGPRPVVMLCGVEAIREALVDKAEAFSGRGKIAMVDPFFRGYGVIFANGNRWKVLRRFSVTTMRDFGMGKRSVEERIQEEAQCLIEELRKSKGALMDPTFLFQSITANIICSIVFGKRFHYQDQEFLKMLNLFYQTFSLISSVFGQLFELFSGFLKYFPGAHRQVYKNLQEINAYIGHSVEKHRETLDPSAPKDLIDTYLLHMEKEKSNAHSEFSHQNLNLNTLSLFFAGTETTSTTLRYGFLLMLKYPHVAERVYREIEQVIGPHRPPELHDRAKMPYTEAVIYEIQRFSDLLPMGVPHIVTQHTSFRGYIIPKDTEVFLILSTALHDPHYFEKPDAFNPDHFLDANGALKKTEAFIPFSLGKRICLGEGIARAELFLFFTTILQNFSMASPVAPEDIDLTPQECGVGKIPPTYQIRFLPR
# Sequence of rat CYP2D2, Cyp2d26 (gene 25053) (P10634 whole entry, looked up): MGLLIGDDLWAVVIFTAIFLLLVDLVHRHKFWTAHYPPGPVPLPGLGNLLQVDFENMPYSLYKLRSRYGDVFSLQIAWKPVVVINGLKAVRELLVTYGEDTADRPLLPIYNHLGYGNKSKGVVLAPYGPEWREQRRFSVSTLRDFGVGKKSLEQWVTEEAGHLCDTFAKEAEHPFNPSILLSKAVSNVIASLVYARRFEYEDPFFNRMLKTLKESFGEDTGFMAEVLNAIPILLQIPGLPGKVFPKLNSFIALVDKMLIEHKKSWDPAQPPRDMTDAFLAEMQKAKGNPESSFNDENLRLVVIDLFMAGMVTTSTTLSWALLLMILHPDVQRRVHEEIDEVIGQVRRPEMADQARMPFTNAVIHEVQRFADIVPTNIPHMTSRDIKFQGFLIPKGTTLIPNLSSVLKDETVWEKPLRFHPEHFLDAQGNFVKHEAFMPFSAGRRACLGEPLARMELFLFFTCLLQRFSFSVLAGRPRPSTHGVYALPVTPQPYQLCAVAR
compound,measurement,setting,value
CCCOC(=O)NCCCN(C)C,outcome,[1],inactive
same,outcome,[2],inactive
same,outcome,[3],inactive
same,outcome,[4],inactive
same,outcome,[5],inactive
C[C@]12C[C@H](O)[C@H]3[C@@H](CCC4=CC(=O)CC[C@@]43C)[C@@H]1CC[C@@H]2C(=O)CO,outcome,[1],inactive
same,outcome,[2],inactive
same,outcome,[3],inactive
same,outcome,[4],inactive
same,outcome,[5],inactive
same,outcome,[6],inactive
COC(=O)c1cccc(C)c1S(=O)(=O)NC(=O)Nc1nc(OCC(F)(F)F)nc(N(C)C)n1,outcome,[1],inactive
same,outcome,[2],inactive
same,outcome,[3],inactive
same,outcome,[4],inactive
same,outcome,[5],inactive
CC(=O)S[C@@H]1CC2=CC(=O)CC[C@]2(C)[C@H]2CC[C@@]3(C)[C@@H](CC[C@@]34CCC(=O)O4)[C@H]12,AC50,[1],25.7 µM (active)
same,AC50,[2],13.3 µM (active)
same,AC50,[3],11.1 µM (active)
same,AC50,[4],13.7 µM (active)
same,AC50,[5],22.7 µM (active)
same,AC50,[6],8.3 µM (active)
same,outcome,[6],inactive
same,AC50,[7],6.12 µM (active)
CCN(CC)C(=O)c1cccc(C)c1,outcome,[1],inactive
same,outcome,[2],inactive
same,outcome,[3],inactive
same,outcome,[4],inactive
same,AC50,[5],13.9 µM (active)
CCSC(=O)N(CC(C)C)CC(C)C,outcome,[1],inactive
same,outcome,[2],inactive
same,outcome,[3],inactive
same,outcome,[4],inactive
same,outcome,[5],inactive
c1ccc(Nc2ccccc2)cc1,outcome,[1],inactive
same,outcome,[2],inactive
same,outcome,[3],inactive
same,outcome,[4],inactive
same,outcome,[5],inactive
OB(O)O,outcome,[1],inactive
same,outcome,[2],inactive
same,outcome,[3],inactive
same,outcome,[4],inactive
same,outcome,[5],inactive
S=C([S-])NCCNC(=S)[S-].[Mn+2],outcome,[1],inactive
same,AC50,[2],25.5 µM (active)
same,AC50,[3],30 µM (active)
same,AC50,[4],8.4 µM (active)
same,outcome,[5],inactive
same,AC50,[6],1.11 µM (active)
same,outcome,[8],inactive
same,AC50,[9],5.5 µM (active)
same,AC50,[10],10 µM (active)
same,AC50,[7],5.86 µM (active)
same,AC50,[11],10 µM (active)
COC(=O)c1ccccc1C(=O)O,outcome,[1],inactive
same,outcome,[2],inactive
same,outcome,[3],inactive
same,outcome,[4],inactive
same,outcome,[5],inactive
same,AC50,[6],3.5 µM (active)
same,outcome,[12],inactive
same,AC50,[7],5.84 µM (active)
same,outcome,[13],inactive
C=CCOC(Cn1ccnc1)c1ccc(Cl)cc1Cl (stereo not given),outcome,[1],inactive
same,AC50,[2],13.9 µM (active)
same,AC50,[3],37.1 µM (active)
same,AC50,[4],31.9 µM (active)
same,outcome,[5],inactive
same,AC50,[6],0.628 µM (active)
same,AC50,[8],2.52 µM (active)
same,AC50,[12],1.55 µM (active)
same,AC50,[14],0.188 µM (active)
same,AC50,[15],3.95 µM (active)
same,AC50,[10],0.379 µM (active)
same,AC50,[7],0.062 µM (active)
same,AC50,[13],0.187 µM (active)
same,AC50,[16],0.0175 µM (active)
same,AC50,[17],0.463 µM (active)
same,AC50,[18],0.452 µM (active)
same,AC50,[19],0.125 µM (active)
N[C@@H](Cc1cc(I)c(Oc2ccc(O)c(I)c2)c(I)c1)C(=O)O,outcome,[1],inactive
same,outcome,[2],inactive
same,outcome,[3],inactive
same,outcome,[4],inactive
same,outcome,[5],inactive
O=C(c1ccccc1)C1CCCCC1,outcome,[1],inactive
same,outcome,[2],inactive
same,outcome,[3],inactive
same,outcome,[4],inactive
same,outcome,[5],inactive
same,outcome,[6],inactive
S=C(S)NCCNC(=S)S.[Mn+2].[S-]C([S-])=NCCN=C([S-])[S-].[Zn+2],outcome,[1],inactive
same,AC50,[2],7.86 µM (active) and 20 µM (active)
same,outcome,[2],inactive
same,outcome,[3],inactive
same,outcome,[4],inactive
same,outcome,[5],inactive
same,outcome,[6],inactive
same,outcome,[8],inactive
same,outcome,[12],inactive
same,outcome,[9],inactive
same,AC50,[10],1.63 µM (active) and 1.92 µM (active) and 4.37 µM (active)
same,outcome,[7],inactive
same,outcome,[11],inactive
COc1c(Cl)ccc(Cl)c1C(=O)O,outcome,[1],inactive
same,outcome,[2],inactive
same,outcome,[3],inactive
same,outcome,[4],inactive
same,outcome,[5],inactive
CCOC(=O)C(C)Oc1ccc(Oc2cnc3cc(Cl)ccc3n2)cc1 (stereo not given),outcome,[1],inactive
same,outcome,[2],inactive
same,outcome,[3],inactive
same,outcome,[4],inactive
same,outcome,[5],inactive
